Our source for the Potency values is PubChem BioAssay AID651789 (National Center for Advancing Translational Sciences (NCATS), 2012).

Each structure is given as a SMILES string. Inconclusive results are not listed. Entries that show only a call come without a potency. Activity calls are given as the source filed them. Calls follow the shape of the dose curve; as a rule, active = well fitted inhibition curve with a large enough effect; inconclusive = small, poorly fitted or top-dose-only effect; inactive = no such curve, though single readings can be large or run the other way.
Potency is read from the fitted curve at half-maximal effect.

This test can be described thus: Acumen qHTS Assay for Inhibitors of the mTORC1 Signaling Pathway in WT MEF Cells: Hit Validation. Also: nearly all actives have a fitted effect of over 60% in size. To be noted: Acumen imaging; series mostly up to 37.3 µM. From the text: The mammalian target of rapamycin (mTOR) is an intracellular serine/threonine kinase Aberrant regulation of mTOR signaling plays a causative role in a number of human diseases, including cancer, benign tumors such as lymphangioleiomyomatosis (LAM) and Tuberous Sclerosis Complex (TSC), and metabolic diseases such as diabetes and obesity. This project aims to identify inhibitors of ribosomal protein S6 (rpS6) phosphorylation. The phosphorylation of rpS6 is a key event downstream of mTOR activation. The assay uses a phospho-specific antibody of phospho-rpS6 to detect inhibitors of mTOR activation. Mutations in the Tsc1 and Tsc2 genes are the underlying genetic lesions responsible for TSC, causing constitutive activation of the mTORC1 pathway and leading to profound effects on cell metabolism. Aberrant metabolism in cancer has recently received significant attention as a target to develop therapeutic agents in the treatment of cancer.1 As Tsc2-/- cells have lost the ability to respond to energy and growth factor deprivation, these cells are unable to properly down regulate cellular biosynthetic processes in response to metabolic stress, and are thus extremely sensitive to glucose deprivation-induced death.2 A central goal of this project is to explore the unique cell survival and metabolic properties of cells with Tsc1 or Tsc2 by screening for compounds that selectively target the Tsc2-/- MEFs by screening both Tsc2-/- and WT MEF cell lines. We hope to better understand these aspects of TSC physiology in order to exploit them for therapeutic benefit.
NIH Molecular Libraries Probe Production Centers Network [MLPCN]
NIH Chemical Genomics Center [NCGC]
Assay Submitter (PI): Blenis, John; Harvard University
For quantitative high throughput analysis of mTORC1 signaling, we developed a cell-based assay for immuno-fluorescence based detection of rpS6 phosphorylation on the Acumen Explorer that will be used a platform for the primary small molecule screen. Mouse embryonic fibroblasts (MEFs) are cultured in 1536-well plates using DMEM + 10% FBS. Twenty-four hrs after plating, test compounds (solubilized in DMSO) are delivered and incubated with the cells for 24 hrs at 37 degree Celsius. Following the incubation, media with compound is aspirated and the cells are fixed in 4% paraformaldehyde (PFA) containing PBS + 0.2% TX-100. Next, PFA is aspirated, cells are washed two times with PBS plus 0.2% TX-100 and the cells are blocked for 1 hr at room temperature (blocking buffer: LiCOR Blocking Buffer plus 0.2% TX-100). This is followed by aspiration and staining with Alexa-488 conjugated-phospho-rpS6 Ser235/236 antibody for 2 hours at room temperature (Cell Signaling Technology # 4803, 1:50 dilution in blocking buffer). Cells are washed two times with PBS plus 0.2% TX-100, and stained with 10 uM propidium iodide (PI) for 20-25 minutes for cell number measurement (1:500 dilution of Hoescht staining is also added for IN Cell imaging). The plates are scanned on the Acumen Explorer laser scanning instrument (TTP Labtech) using the 488nm laser for simultaneous excitation of the Alexa-488 and PI. […] Fluorescence emission from the PI stain is selected using a 575-640 nm band pass filter. The normalized phospho-S6 staining is calculated as the ratio of the integrated Alexa 488 intensity divided by the integrated PI intensity for the single concentration rapamycin control (7.5 nM) and DMSO columns. […] Inhibition of the pathway is defined based on the normalized phospho-S6 intensity in rapamycin treated cells. Active cells are defined as those with a normalized phospho-S6 staining above this threshold, and each treatment is reported as the % positive cells in the well, where thresholds are defined by selecting wells with the highest and lowest signal and differentiating between the % non-active and % active populations. In addition to the pathway specific phospho-S6 endpoint, the number of PI stained cells from the Acumen is recorded as a measure of cell viability. […]
On the technique in general: Quantitative high-throughput screening tests each substance at several concentrations.
As for `CC(C)CS(=O)(=O)c1oc(-c2ccc(F)cc2)nc1S(=O)(=O)c1ccccc1`, the Potency was 0.585 µM (active). In the case of `CCCN1C(=O)C(Cc2nc3ccccc3c(=O)n2CC)c2ccccc21` (stereo not given), the Potency entry was “inactive”.

As to `CCc1ccc(OCC(=O)N(Cc2ccc(C)cc2)Cc2ccco2)cc1`, the Potency result was “inactive”. For `NC(=O)c1ccc(-c2nc(-c3ccc4c(c3)OCO4)c(-c3ccccn3)[nH]2)cc1`, the Potency result is “inactive”. Turning to `COc1cccc(-c2nc(SCC(=O)NCC3CCCO3)c(-c3ccc(F)cc3)[nH]2)c1` (stereo not given), the Potency entry was “inactive”. For `Cc1ccc(NC(=O)Cn2cc(C(=O)C3CCCCC3)c3ccccc32)cc1`, the Potency result was “inactive”. Turning to `CCc1ccc(CN(Cc2ccco2)C(=O)c2cc(-c3ccc(C)c(F)c3)on2)cc1`, the Potency entry is “inactive”. `CCCCn1c(=N)n(CCOc2ccccc2OC)c2ccccc21`: the Potency is 11.7 µM (active).

Take `O=C(CCn1cnc2onc(-c3ccc(F)cc3)c2c1=O)Nc1ccc(F)c(Cl)c1`: the Potency entry is “inactive”.

In the case of `Cc1noc(/C=C/N(C)C)c1S(=O)(=O)N1CCCC(C(=O)Nc2ccc(F)cc2F)C1` (stereo not given), the Potency was 1.85 µM (active).

Take `CCC(C)NC(=O)c1sc2nc(C)c(C(=O)Nc3ccc(C)cc3C)c(-c3ccc(Cl)cc3)c2c1N` (stereo not given): the Potency entry is “inactive”. The entry for `CCCSc1ncc(Cl)c(C(=O)Nc2ccc(S(=O)(=O)N3CCCCC3C)cc2)n1` (stereo not given) is “inactive”; for `O=C(CS(=O)(=O)c1cccc2nsnc12)NCc1ccc(Cl)cc1` it is “inactive”; for `COc1ccc(NC(=O)CSc2c3c(nc4ccccc24)CCC3)c(OC)c1` it is “inactive”. The entry for `O=C(NCCSc1c(-c2ccc(F)cc2)[nH]c2ccccc12)c1ccc(S(=O)(=O)N2CCOCC2)cc1` is “inactive”; for `CCCCN(C)CCNC(=O)c1cc2c(=O)n(C)c3ccccc3c2n1C` it is “inactive”; for `Cc1ccc(C)c(NC(=O)Nc2cc3c(cc2N2CCCCC2)n(C)c(=O)n3C)c1` it is “inactive”.

`Cc1cccc(Nc2nnc(-c3ccc(C)c(S(=O)(=O)N4CCN(C)CC4)c3)c3ccccc23)c1`: the Potency entry was “inactive”. In the case of `CCN(CC)CCOC(=O)c1ccc(NC(=O)c2nn(-c3ccc(C)cc3)c(=O)c3c2c2ccccc2n3C)cc1`, the Potency was 1.17 µM (active).

As to `Cc1cccc(Oc2coc3cc(OCC(=O)NC4CCCCC4)ccc3c2=O)c1`, the Potency result was “inactive”. The entry for `CC(C)(C)c1ccc(S(=O)(=O)N2CCC(c3ccncc3)CC2)cc1` is “inactive”; for `CCC1CN(C(=O)NCc2ccc(F)cc2)c2cc(C)ccc2O1` (stereo not given) it is “inactive”. As to `O=C(NCc1ccc(F)cc1)c1ccc2c(Cl)c3c(nc2c1)CCCC3`, the Potency result was “inactive”. For `COc1cccc(-c2nnc3sc(CN4CCCCC4)cn23)c1`, the Potency is 1.65 µM (active).

With `Cc1cccc(Cn2cc(C(=O)Nc3ccc(F)c(C(F)(F)F)c3)ccc2=O)c1`, the Potency entry was “inactive”. As for `COc1ccc(Oc2nc3c(C)cccn3c(=O)c2/C=C(\C#N)c2nc3ccccc3[nH]2)cc1`, the Potency result is “inactive”. Then `CCOC(=O)Cn1c(=O)c2c(nc(N3CCOCC3)n2Cc2ccccc2)n(C)c1=O`, with 4.14 µM (active); and `Cc1cccc(C(=O)Nc2c(C(=O)NCc3ccc(Cl)cc3)sc3nc(C)cc(C)c23)c1`, with “inactive”.

Take `CCn1c(CN2CCC(C)CC2)nc2cc(NC(=O)c3ccccc3[N+](=O)[O-])ccc21`: the Potency entry was “inactive”. On to `CCc1ccc(OCC(=O)Nc2ccc3oc(-c4ccc(OC)cc4)nc3c2)cc1`, for which the Potency entry was “inactive”.

For the molecule `Cc1ccc([C@H]2Nc3ccc(S(=O)(=O)Nc4cccc(Cl)c4C)cc3[C@H]3C=CC[C@H]32)cc1`, the Potency result was “inactive”. Then `COc1ccc(OCC(O)Cn2c(=N)n(CCN3CCCCC3)c3ccccc32)cc1` (stereo not given), with “inactive”; and `O=C(CSc1nc2c([nH]c3ccccc32)c(=O)n1-c1ccc(F)cc1)NC1CCCCC1`, with “inactive”. As for `COc1ccc(CNC(=O)C2CCN(c3nc4ccc(C)cc4[nH]3)CC2)cc1`, the Potency result was “inactive”.

As to `CCN1CCOC(=O)C1CC(=O)Nc1cc(C)ccc1OC` (stereo not given), the Potency was 16.5 µM (active).

Take `CCOC(=O)c1ccc(N2C(=O)c3n[nH]c(-c4ccco4)c3C2c2ccc(OCC)cc2)cc1` (stereo not given): the Potency result was “inactive”. Then `COc1ccc(-c2ccc(CCC(=O)O)n2-c2ccccc2O)cc1`, with “inactive”; and `CCOC(=O)Cc1ccc(NC(=O)n2ncc3cc(Cl)ccc32)cc1`, with “inactive”. Then `CCCCS(=O)(=O)c1oc(-c2ccc(F)cc2)nc1S(=O)(=O)c1ccccc1`, with 0.656 µM (active); and `COc1cccc(C2CC(=O)Nc3cc4c(cc32)OCCO4)c1OC` (stereo not given), with “inactive”.
